Only some compounds are listed: those with a hit (about 1.8% of all), similar ones and a draw of the others.
PDI turbidity = blocks human protein disulfide isomerase activity; P07237; inhibition, % at 10 µM; 350,000 compounds, 0.052% hits; PDI insulin aggregation turbidity, A650, 90 min;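 active = mean inhibition across replicates of 30% or more, whatever share of single replicates reach that level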
DENV2 CPE = protects cells from dengue virus 2 cytopathic effect; DENV2-infected cells, cytopathic effect rescue, plate reader; CPE inhibition, % at 9.99 µM; 350,000 compounds, 1.7% hits; in the data active = CPE inhibition above about 20%, passing the limit was not always enough; tested in BHK-21 cells;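 note: 0% = median of neutral control wells and 100% = median of positive control wells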
ERAP1 HTS inh = ERAP1 (human) enzyme inhibition; recombinant ERAP1, Leu-AMC fluorescence, 60 min; inhibition, % at 10.7 µM; 340,000 compounds, 0.15% hits;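 active = mean replicate inhibition of at least 30%, or all replicates individually reaching that 30% level; inactive = mean below 30% and not every replicate reaching it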;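 note: 0% = neutral control wells and 100% = L-leucinethiol positive control wells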
ERp5 block = inhibitors of human ERp5 | 350,000 compounds, 0.05% hits | inhibition, % at 9.99 µM | ERp5 insulin aggregation, absorbance 650 nm, 90 min | Q15084;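 active = mean replicate inhibition above about 25%, with every replicate also reaching it, limit read from the data, passing the limit was not always enough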
Target sequence (Q15084 whole entry, looked up): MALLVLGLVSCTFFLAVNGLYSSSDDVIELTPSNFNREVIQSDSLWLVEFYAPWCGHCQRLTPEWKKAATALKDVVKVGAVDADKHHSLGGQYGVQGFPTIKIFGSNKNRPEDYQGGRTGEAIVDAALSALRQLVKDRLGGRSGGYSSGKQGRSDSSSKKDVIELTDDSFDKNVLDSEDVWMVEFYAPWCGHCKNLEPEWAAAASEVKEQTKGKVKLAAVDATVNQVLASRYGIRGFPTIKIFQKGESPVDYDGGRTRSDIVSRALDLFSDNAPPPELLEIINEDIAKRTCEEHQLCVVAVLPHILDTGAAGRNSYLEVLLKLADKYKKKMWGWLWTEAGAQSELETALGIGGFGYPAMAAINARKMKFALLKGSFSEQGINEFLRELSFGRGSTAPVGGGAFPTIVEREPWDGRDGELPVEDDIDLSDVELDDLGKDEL
AF4-AF9 inh = MLL-AF4/AF9 protein interaction inhibition. P42568. AlphaScreen, biotin-AF4 peptide binding to FLAG-AF9. inhibition, % at 10 µM. 350,000 compounds, 0.47% hits. AID 651704;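 active = every replicate reaching a set inhibition limit, whatever the replicate mean, cut at about 25% in these data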;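 note: 0% = plate neutral control median and 100% = total signal loss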
* hit, by the source's call.

How did COc1ccc2nc(SC(C)C(=O)NC3CCCC3)[nH]c2c1 (configuration not stated) do in these assays?
PDI turbidity: -2; DENV2 CPE: 64*; ERAP1 HTS inh: -2; ERp5 block: -23; AF4-AF9 inh: -2

What do the screens show for `C[C@H](CO)N1C[C@H](C)[C@@H](CN(C)C(=O)c2ccc(N3CCN(C)CC3)cc2)OCc2cn(nn2)CCCC1=O`?
DENV2 CPE: 13; ERAP1 HTS inh: -3; ERp5 block: -3; AF4-AF9 inh: 0

What do the screens show for `COc1ccc(NC(=O)Nc2ccc3c(c2)CC(=O)N([C@H](C)CO)C[C@H](C)[C@@H](CN(C)C(=O)Nc2ccc(F)cc2)O3)cc1`?
DENV2 CPE: 9; ERAP1 HTS inh: 2; ERp5 block: 2; AF4-AF9 inh: -1

What do the screens show for `C[C@@H]1CCCCO[C@@H](CN(C)Cc2ccccc2)[C@H](C)CN([C@H](C)CO)C(=O)c2cc(NC(=O)Nc3ccc4c(c3)OCO4)ccc2O1`?
DENV2 CPE: -2; ERAP1 HTS inh: 0; ERp5 block: -1; AF4-AF9 inh: 31*

Results for O=C(Nc1cc(F)ccc1F)N[C@@H]1CC[C@H](CCNC(=O)c2cnccn2)O[C@@H]1CO ?
DENV2 CPE: 34*; ERAP1 HTS inh: 0; ERp5 block: 1; AF4-AF9 inh: -5

How did O=C(NCc1nc2ccccc2[nH]1)C1=C[C@@H](c2csc3ccccc23)C[C@@H](OCCCCO)O1 do in these assays?
PDI turbidity: 5; DENV2 CPE: -6; ERAP1 HTS inh: -2; ERp5 block: 3; AF4-AF9 inh: 3

Results for C[C@@H]1CN([C@@H](C)CO)C(=O)c2cc(C#Cc3cccnc3)cnc2O[C@@H]1CN(C)Cc1ccccc1 ?
ERAP1 HTS inh: 0; ERp5 block: 2; AF4-AF9 inh: -2

What do the screens show for `Clc1cccc(C2=NOC(c3nnc(-c4ccccc4)o3)C2)c1` (configuration not stated)?
PDI turbidity: -3; DENV2 CPE: 35*; ERAP1 HTS inh: 2; ERp5 block: 0

What do the screens show for `CCOC(=O)c1oc2ccc(OC)cc2c1NC(=O)CN1CCN(C)CC1`?
PDI turbidity: 8

What do the screens show for `CSc1nc(Cl)c(Br)c(Nc2c[nH]c(=O)[nH]c2=O)n1`?
PDI turbidity: 9; DENV2 CPE: 52*; ERAP1 HTS inh: -4; ERp5 block: 0; AF4-AF9 inh: 0

How did O=C(c1cccc(F)c1)N1CCCCN2[C@H](CO)[C@H](c3ccc(-c4ccccc4)cc3)[C@H]2C1 do in these assays?
DENV2 CPE: 41*; ERAP1 HTS inh: 1; ERp5 block: 10; AF4-AF9 inh: 5

Results for CC(C)C[C@H](NC(=O)c1nc[nH]c1C(=O)NC1CCN(C(=O)OC(C)(C)C)CC1)C(=O)OC(C)(C)C ?
PDI turbidity: -3; DENV2 CPE: 50*; ERAP1 HTS inh: -3; ERp5 block: 2; AF4-AF9 inh: 7

Results for Cc1ccc(S(=O)(=O)N2CCCCC2)cc1NC(=O)CCCOc1ccccc1 ?
PDI turbidity: 1; DENV2 CPE: -8; ERAP1 HTS inh: -2; ERp5 block: 3; AF4-AF9 inh: 0

How did COc1cc(C2C(C(C)=O)=C(O)C(=O)N2CCN(C)C)ccc1O (configuration not stated) do in these assays?
PDI turbidity: 14

What do the screens show for `COc1ccc2c3c(n(C)c2c1)[C@@H](CO)N(C(=O)CN1CCOCC1)CC31CN(C(C)=O)C1`?
DENV2 CPE: 5; ERAP1 HTS inh: 2; ERp5 block: 0; AF4-AF9 inh: 0

Results for CN1CCN(Cc2c(O)ccc3cc(-c4ccccn4)c(=O)oc23)CC1 ?
PDI turbidity: 2; DENV2 CPE: 3; ERAP1 HTS inh: 112*; ERp5 block: 8; AF4-AF9 inh: -5

Results for C[C@@H]1CCCCO[C@@H](CN(C)C(=O)Nc2ccc3c(c2)OCO3)[C@@H](C)CN([C@@H](C)CO)C(=O)c2cc(NC(=O)CCC(F)(F)F)ccc2O1 ?
DENV2 CPE: 1; ERAP1 HTS inh: 1; AF4-AF9 inh: 1

Results for COc1cccc(C#Cc2ccc3c(c2)[C@@H]2[C@@H](CCN2C(=O)c2ccc(F)cc2)[C@@H](CO)N3)c1 ?
DENV2 CPE: 26*

Results for COc1ccc(OCC(=O)N2CCc3ccccc3C2)cc1 ?
PDI turbidity: 3; DENV2 CPE: 4; ERAP1 HTS inh: -1; ERp5 block: 11; AF4-AF9 inh: -2
